Experimental data: the supplement of paper PMC11732987, “Enantioselective OTUD7B fragment discovery through chemoproteomics screening and high-throughput optimisation” (Communications Chemistry, 2025)

Legend:
Experiment in all cases: log2 ratio of Biotin-Ahx-Ub-VS probe labelling (fragment/DMSO); higher = less target engagement (more negative = stronger competition), active = hit call of the paper (q ≤ 0.05, log2 ratio ≤ -1)
Details in all cases: compound concentration: 200 uM; treatment time: 3 h
USP34 = USP34 (UniProt Q70CQ2)
Outline: (§1)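 Labelled DUBs from HEK293T lysate were NeutrAvidin-enriched, digested with LysC and trypsin, and run by diaPASEF LC-MS/MS. Before that, each 495 µg sample in Tris/CHAPS/IGEPAL buffer with protease inhibitors was treated in triplicate with fragment at 200 µM or vehicle for 3 h, then with Biotin-Ahx-Ub-VS at 0.5 µM final for 1 h. Values are average log2 ratios of fragment over vehicle by unpaired t-test, based on global-median-normalised Spectronaut label-free quantities from proteins with ≥2 unique peptides.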

USP36 = target: T1, USP36 (UniProt Q9P275)
T1 sequence (whole entry): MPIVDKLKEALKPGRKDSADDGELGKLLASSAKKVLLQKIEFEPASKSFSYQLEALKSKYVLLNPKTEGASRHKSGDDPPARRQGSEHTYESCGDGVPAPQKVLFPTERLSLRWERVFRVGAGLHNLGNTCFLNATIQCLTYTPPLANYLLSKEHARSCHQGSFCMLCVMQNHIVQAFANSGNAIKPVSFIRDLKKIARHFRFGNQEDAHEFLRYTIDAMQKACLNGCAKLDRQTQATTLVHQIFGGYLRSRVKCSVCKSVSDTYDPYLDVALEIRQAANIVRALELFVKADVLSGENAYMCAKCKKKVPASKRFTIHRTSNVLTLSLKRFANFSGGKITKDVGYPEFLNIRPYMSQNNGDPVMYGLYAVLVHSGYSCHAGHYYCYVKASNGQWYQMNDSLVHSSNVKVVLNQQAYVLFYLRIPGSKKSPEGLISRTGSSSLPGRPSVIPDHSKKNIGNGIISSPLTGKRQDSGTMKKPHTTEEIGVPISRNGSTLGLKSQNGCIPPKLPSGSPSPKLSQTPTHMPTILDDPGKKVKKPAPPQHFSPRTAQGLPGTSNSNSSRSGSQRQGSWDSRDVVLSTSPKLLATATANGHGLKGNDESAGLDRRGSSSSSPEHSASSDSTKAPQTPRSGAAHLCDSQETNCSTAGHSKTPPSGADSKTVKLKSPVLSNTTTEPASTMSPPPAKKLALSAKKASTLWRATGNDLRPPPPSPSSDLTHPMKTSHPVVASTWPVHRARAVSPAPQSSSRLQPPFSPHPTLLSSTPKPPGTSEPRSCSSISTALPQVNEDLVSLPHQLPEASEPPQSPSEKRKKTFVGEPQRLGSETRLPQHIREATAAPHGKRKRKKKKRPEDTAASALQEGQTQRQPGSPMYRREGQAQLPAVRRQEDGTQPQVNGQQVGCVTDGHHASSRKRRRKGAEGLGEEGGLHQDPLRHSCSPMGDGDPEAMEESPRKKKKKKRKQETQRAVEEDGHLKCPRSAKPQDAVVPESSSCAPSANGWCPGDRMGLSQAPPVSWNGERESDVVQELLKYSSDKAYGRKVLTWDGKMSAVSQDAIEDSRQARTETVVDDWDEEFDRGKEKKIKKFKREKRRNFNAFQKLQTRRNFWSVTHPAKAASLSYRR
Outline: as §1

USP38 = target: T2, USP38 (UniProt Q8NB14)
T2 sequence (whole entry): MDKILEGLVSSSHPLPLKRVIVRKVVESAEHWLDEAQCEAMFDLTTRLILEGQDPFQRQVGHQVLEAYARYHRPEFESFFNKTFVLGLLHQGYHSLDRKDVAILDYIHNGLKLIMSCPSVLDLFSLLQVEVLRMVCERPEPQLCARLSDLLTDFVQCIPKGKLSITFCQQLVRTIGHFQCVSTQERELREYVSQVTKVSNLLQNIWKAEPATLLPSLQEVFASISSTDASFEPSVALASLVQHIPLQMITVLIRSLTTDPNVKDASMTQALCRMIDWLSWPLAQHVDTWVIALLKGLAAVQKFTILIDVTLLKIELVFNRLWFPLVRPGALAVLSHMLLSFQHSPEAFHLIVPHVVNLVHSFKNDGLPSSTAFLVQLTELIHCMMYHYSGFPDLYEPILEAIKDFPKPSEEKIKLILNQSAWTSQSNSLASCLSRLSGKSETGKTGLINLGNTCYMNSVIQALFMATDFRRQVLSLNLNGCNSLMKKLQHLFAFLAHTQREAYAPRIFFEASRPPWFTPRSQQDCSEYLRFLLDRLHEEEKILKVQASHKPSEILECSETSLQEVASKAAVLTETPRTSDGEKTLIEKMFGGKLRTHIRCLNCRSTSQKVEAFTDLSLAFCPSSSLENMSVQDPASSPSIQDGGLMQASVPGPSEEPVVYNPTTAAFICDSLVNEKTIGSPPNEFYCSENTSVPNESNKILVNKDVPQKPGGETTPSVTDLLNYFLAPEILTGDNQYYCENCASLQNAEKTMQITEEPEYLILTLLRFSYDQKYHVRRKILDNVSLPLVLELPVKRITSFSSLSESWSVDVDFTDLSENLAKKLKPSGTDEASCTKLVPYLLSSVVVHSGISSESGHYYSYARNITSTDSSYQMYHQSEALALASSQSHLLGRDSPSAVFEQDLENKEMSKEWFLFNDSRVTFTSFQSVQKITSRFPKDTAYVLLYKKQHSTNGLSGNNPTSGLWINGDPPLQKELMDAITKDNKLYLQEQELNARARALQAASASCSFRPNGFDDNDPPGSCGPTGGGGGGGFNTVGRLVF
Outline: as §1

USP39 = target: T3, USP39 (UniProt Q53GS9)
T3 sequence (whole entry): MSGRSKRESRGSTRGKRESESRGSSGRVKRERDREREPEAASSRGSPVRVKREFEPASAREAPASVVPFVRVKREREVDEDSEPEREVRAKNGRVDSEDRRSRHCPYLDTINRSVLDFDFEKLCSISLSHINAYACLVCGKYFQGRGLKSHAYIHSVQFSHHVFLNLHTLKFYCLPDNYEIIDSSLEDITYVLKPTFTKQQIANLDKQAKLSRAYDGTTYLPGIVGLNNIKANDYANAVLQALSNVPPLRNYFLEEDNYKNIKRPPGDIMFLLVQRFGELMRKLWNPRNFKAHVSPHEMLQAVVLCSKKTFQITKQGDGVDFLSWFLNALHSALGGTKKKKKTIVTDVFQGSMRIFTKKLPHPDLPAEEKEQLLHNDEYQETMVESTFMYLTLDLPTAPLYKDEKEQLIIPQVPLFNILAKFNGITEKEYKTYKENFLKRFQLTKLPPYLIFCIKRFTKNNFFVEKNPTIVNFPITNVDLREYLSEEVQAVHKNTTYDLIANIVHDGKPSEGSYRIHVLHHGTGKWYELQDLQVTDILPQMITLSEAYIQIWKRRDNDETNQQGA
Outline: as §1

USP4 = target: T4, USP4 (UniProt Q13107)
T4 sequence (whole entry): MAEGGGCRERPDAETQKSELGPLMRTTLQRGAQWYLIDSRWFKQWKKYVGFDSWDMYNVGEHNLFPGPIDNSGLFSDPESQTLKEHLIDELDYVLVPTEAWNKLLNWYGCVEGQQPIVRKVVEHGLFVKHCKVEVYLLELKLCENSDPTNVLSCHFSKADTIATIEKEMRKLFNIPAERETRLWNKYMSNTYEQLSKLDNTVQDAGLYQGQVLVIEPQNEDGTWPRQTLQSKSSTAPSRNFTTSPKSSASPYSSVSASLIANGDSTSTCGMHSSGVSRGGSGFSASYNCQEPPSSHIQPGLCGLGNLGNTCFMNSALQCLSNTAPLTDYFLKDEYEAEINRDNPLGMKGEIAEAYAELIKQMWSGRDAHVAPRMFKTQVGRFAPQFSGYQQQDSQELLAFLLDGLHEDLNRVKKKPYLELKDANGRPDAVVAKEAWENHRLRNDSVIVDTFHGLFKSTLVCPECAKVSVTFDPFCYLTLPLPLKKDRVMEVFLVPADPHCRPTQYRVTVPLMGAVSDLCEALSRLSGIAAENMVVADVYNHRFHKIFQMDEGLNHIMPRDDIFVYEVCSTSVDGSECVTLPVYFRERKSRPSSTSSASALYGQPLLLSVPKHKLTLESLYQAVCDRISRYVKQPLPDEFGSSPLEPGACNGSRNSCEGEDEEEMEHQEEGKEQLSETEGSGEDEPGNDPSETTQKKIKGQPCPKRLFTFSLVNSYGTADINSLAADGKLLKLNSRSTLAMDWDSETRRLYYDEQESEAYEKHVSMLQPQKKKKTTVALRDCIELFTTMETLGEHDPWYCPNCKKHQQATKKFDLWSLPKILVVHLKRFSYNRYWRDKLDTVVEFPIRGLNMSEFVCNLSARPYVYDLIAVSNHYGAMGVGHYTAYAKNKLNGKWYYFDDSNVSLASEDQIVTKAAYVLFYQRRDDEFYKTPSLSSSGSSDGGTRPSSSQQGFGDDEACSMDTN
Outline: as §1

Measured: log2 ratio of Biotin-Ahx-Ub-VS probe labelling

Chain of USP34 (Q70CQ2 whole entry, the tested form may be a part): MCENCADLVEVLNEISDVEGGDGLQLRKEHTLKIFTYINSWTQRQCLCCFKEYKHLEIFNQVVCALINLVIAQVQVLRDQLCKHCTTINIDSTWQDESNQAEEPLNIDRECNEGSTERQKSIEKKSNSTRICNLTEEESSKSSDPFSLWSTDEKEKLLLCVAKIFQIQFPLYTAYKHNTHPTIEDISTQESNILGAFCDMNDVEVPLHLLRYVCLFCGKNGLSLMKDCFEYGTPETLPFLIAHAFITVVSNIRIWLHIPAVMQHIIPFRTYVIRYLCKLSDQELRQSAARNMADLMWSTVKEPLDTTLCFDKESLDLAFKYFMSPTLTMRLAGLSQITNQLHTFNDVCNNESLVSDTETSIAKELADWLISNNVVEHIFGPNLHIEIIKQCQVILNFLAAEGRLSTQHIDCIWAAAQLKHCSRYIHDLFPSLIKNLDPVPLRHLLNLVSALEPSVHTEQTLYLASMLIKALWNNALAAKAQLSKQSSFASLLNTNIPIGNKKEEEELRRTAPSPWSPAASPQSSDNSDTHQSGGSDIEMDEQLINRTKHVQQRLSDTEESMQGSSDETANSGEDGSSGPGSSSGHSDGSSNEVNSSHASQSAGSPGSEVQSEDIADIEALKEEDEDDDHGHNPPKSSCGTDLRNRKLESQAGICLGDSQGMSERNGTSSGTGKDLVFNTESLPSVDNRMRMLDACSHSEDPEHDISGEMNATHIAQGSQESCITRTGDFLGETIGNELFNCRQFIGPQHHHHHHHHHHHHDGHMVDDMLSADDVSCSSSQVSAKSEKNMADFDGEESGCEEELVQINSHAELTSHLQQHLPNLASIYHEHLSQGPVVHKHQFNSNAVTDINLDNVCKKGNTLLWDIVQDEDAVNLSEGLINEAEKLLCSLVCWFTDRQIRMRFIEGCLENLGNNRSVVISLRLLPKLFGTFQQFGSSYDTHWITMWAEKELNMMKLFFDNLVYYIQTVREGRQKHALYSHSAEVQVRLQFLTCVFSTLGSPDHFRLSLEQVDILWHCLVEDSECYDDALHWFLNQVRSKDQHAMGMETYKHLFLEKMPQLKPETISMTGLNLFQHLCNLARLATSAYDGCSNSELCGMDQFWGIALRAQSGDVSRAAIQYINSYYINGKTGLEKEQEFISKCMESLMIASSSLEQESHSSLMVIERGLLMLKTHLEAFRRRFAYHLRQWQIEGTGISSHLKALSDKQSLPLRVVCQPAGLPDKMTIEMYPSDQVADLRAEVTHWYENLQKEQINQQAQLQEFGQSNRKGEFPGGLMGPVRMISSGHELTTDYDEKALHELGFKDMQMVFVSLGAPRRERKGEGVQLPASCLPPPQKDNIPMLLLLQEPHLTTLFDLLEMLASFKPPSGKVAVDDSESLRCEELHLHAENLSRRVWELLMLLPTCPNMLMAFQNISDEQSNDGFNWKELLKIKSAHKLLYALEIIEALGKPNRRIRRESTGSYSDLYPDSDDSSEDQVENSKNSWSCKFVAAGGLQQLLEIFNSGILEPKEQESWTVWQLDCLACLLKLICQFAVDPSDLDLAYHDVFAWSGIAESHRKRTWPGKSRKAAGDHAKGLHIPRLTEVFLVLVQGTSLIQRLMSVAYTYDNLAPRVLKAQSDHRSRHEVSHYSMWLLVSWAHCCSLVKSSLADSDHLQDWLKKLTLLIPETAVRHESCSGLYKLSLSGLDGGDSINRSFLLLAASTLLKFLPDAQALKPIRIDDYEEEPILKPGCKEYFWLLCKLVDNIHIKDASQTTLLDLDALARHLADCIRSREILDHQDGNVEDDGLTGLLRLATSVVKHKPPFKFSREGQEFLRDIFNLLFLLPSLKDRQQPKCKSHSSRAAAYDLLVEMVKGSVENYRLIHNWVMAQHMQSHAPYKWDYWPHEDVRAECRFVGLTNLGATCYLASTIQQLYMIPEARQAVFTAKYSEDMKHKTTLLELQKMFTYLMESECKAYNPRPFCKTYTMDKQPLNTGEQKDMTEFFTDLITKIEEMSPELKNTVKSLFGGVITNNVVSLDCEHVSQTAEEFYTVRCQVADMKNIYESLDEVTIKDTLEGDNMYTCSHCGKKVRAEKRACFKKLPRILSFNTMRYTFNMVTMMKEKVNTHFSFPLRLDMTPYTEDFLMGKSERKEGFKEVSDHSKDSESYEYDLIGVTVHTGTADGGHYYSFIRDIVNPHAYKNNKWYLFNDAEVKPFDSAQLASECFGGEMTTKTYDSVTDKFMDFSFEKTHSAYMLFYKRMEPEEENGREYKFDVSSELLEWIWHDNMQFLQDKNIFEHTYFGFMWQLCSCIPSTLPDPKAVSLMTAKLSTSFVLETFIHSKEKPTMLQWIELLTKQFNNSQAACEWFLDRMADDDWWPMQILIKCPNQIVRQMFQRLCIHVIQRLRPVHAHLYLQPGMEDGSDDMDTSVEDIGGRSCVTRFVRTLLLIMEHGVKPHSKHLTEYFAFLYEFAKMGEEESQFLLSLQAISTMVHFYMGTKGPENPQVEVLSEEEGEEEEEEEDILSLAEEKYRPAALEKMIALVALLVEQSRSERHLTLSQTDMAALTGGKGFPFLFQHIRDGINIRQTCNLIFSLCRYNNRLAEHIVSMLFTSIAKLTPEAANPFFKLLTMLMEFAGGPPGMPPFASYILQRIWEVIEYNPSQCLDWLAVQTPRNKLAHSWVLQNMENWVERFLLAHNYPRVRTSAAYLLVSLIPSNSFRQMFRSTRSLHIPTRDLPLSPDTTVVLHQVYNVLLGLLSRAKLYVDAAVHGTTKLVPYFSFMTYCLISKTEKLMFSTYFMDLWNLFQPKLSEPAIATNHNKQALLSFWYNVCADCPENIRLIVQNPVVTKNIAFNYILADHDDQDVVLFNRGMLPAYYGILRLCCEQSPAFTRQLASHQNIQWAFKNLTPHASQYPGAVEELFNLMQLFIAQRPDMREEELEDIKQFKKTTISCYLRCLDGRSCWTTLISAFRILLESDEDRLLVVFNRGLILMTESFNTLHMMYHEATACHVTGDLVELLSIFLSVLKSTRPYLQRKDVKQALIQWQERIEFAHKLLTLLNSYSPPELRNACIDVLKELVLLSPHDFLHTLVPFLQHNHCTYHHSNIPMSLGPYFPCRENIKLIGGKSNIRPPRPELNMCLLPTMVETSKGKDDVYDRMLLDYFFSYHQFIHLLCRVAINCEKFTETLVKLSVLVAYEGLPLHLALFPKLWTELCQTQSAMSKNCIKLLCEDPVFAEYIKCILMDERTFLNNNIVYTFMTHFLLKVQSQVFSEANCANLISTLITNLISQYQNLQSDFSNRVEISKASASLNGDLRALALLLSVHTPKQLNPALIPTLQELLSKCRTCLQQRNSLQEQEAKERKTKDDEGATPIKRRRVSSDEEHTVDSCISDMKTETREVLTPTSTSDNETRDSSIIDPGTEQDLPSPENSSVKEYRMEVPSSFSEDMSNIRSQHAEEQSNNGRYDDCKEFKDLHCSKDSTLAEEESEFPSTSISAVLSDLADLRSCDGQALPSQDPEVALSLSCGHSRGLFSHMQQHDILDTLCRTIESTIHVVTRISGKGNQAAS

CC(=O)C1CCCCN1C(=O)CCl (stereo not given)
inactive: USP34 -0.216 | USP36 -0.0205 | USP38 -0.0979 | USP39 -0.37 | USP4 -0.0834
